The supplement of paper PMC6555819

Key:
Experiment in all cases: PBM binding z-score (relative to random genomic background probes); higher = stronger binding; sequences stand for … in GC…GCGATTGACAGCGTAGAATGAAGG
[1] = test system: FXR:RXRa (NR concentration 270 nM, RXRa partner concentration 90 nM)
Outline: (§1)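 Each nuclear receptor dimer, without ligand, was incubated for 1 h on custom Agilent 4×180K protein-binding microarrays. Binding was detected with antibodies against each partner (one per run), and scanned fluorescence was regression-normalized. The binding z-scores are referenced to random human genomic background probes.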

[2] = test system: LXRa:RXRa (NR concentration 270 nM, RXRa partner concentration 90 nM)
Outline: as §1

[3] = test system: LXRa homodimer (NR concentration 270 nM)
Outline: as §1

[4] = test system: LXRb:RXRa (NR concentration 270 nM, RXRa partner concentration 90 nM)
Outline: as §1

[5] = test system: LXRb homodimer (NR concentration 270 nM)
Outline: as §1

[6] = test system: PPARa:RXRa (NR concentration 270 nM, RXRa partner concentration 90 nM)
Outline: as §1

[7] = test system: PPARg:RXRa (NR concentration 180 nM, RXRa partner concentration 90 nM)
Outline: as §1

[8] = test system: PPARg:RXRa 270nM:90nM, anti-RXR (NR concentration 270 nM, RXRa partner concentration 90 nM)
Outline: as §1

[9] = test system: PPARg:RXRa 30nM:10nM, anti-RXR (NR concentration 30 nM, RXRa partner concentration 10 nM)
Outline: as §1

[10] = test system: PPARg:RXRa 90nM:30nM, anti-RXR (NR concentration 90 nM, RXRa partner concentration 30 nM)
Outline: as §1

[11] = test system: PPARg:RXRa DBDmut IVT, anti-RXR (DBD mutation: RXRa K156A/R161A, NR concentration 270 nM, RXRa partner concentration 90 nM)
Outline: as §1

[12] = test system: PPARg:RXRa IVT, anti-PPARg (NR concentration 270 nM, RXRa partner concentration 90 nM)
Outline: as §1

[13] = test system: PPARg DBDmut:RXRa IVT, anti-PPARg (DBD mutation: PPARg1 K132A/R137A, NR concentration 270 nM, RXRa partner concentration 90 nM)
Outline: as §1

[14] = test system: PPARg DBDmut IVT, anti-PPARg (DBD mutation: PPARg1 K132A/R137A, NR concentration 270 nM)
Outline: as §1

[15] = test system: PPARg homodimer (NR concentration 180 nM)
Outline: as §1

[16] = test system: PXR:RXRa (NR concentration 270 nM, RXRa partner concentration 90 nM)
Outline: as §1

[17] = test system: PXR homodimer (NR concentration 270 nM)
Outline: as §1

[18] = test system: RARa:RXR (NR concentration 270 nM, RXRa partner concentration 90 nM)
Outline: as §1

[19] = test system: RARa homodimer (NR concentration 270 nM)
Outline: as §1

[20] = test system: RARb:RXRa (NR concentration 270 nM, RXRa partner concentration 90 nM)
Outline: as §1

Sequence	PBM binding z-score [1]	PBM binding z-score [2]	PBM binding z-score [3]	PBM binding z-score [4]	PBM binding z-score [5]	PBM binding z-score [6]	PBM binding z-score [7]	PBM binding z-score [8]	PBM binding z-score [9]	PBM binding z-score [10]	PBM binding z-score [11]	PBM binding z-score [12]	PBM binding z-score [13]	PBM binding z-score [14]	PBM binding z-score [15]	PBM binding z-score [16]	PBM binding z-score [17]	PBM binding z-score [18]	PBM binding z-score [19]	PBM binding z-score [20]
CCATACAGGTGAAAGGTAACTCAGTCTGGTACGC	0.917	0.86	0.0219	1.34	0.147	4.47	7.97	7.64	6.75	8.48	4.44	4.52	0.453	0.514	1.27	1.12	0.206	1.99	0.894	1.44
TCTTGTAGATCAGCATGTTAAGAAAGCTGGCCAA	0.0411	0.107	-0.479	0.0271	-0.503	0.231	-0.371	1.52	2.44	2.19	1.61	-0.0359	-0.2	0.837	-0.198	0.127	-0.264	0.0601	-0.0517	-0.19
TTACCAAGGTGAATGTCGTTGATCCCTCTGTAGA	0.755	0.993	-0.247	0.681	-0.413	1.51	0.279	1.04	0.788	0.922	1.97	2.48	0.0323	0.0146	0.593	0.524	-0.383	1.12	0.309	1.34
TCTATTAGTTGATTAGGGGAACCGAAACAGCGGA	0.954	0.771	0.585	0.845	1.38	0.915	0.0434	2.05	4.11	2.94	2.55	0.819	0.627	1.48	1.45	0.576	0.595	0.544	2.06	0.416
CGTCAAAGTTCAAGGTAACGTCACAGAAAGCAGC	6.25	5.64	2.77	3.46	1.24	4.71	4.58	5.27	2.34	4.03	0.574	2.31	1.5	0.322	2.9	4.33	2.43	3.98	1.32	5.18
CCTAGTTGGTCAAAGTCACACACGCTATAGGTAC	0.342	0.505	0.567	0.625	0.603	0.517	1.35	1.68	0.915	1.46	1.7	1.52	0.647	0.822	1.59	0.0775	0.736	0.303	1.44	1.42
AGTCAAAGTTCACTAGATAACGTAAGATTCAGCT	4.55	4.91	2.72	2.91	1.04	3.97	5.54	5.7	2.23	4.53	0.283	2.53	1.22	1.17	2.06	3.77	3.07	2.89	1.09	4.66
TGAATGAGGTTATAAGATCACGGAACGTTGCAAA	1.72	1.49	-0.0904	1.48	-0.205	3.21	2.15	2.44	1.12	2.05	0.939	2.19	1.02	1.32	0.335	1.43	0.182	2.09	0.409	1.5
AGTCTAAGTTCACTAGGTAACGTAAGATTCAGCT	2.84	3.02	0.822	1.84	0.221	3.63	2.98	3.85	1.57	3.02	2.75	3.66	0.895	1.1	1.24	3.63	4.11	1.93	0.914	3.58
GCTTGTTGGTCAGTAAAAGGTCACACACCGGTCG	3.14	4.29	4.58	4.04	1.25	4.42	3.2	4.25	2.37	4.03	1.37	3.04	0.573	0.581	3.31	4.71	1.12	5.45	1.86	4.32
CATACAGGGTCAGCTAGCCCAGAGTAGGGACGGC	4.68	3.03	-0.244	2.21	0.0889	4.36	3.35	2.84	0.528	1.8	0.792	2.19	0.206	-0.0933	1.48	2.1	-0.17	3.11	0.642	4.01
CGAACTAGGTCAGAACAGGACAGTCAAGGATGAT	1.77	1.06	0.173	0.627	-0.362	3.31	5.24	4.41	1.74	3.31	7.24	7.46	1.4	0.732	0.7	1.08	0.108	1.05	0.263	3.08
GCTAGTTGGTCAGTAAAGGGTCACACACCGGTCG	2.1	2.52	1.36	2.63	0.0328	3.36	1.72	2.79	0.505	1.89	0.794	2.2	-0.362	-0.645	2.52	3.32	0.202	4.15	0.553	3.43
CATACAGGGTCAGCTAGGCCAGTGTAGGGACGGC	4.16	2.82	-0.158	1.81	0.182	4.09	2.96	2.97	0.501	2.32	1.02	2.44	0.598	0.349	1.32	1.78	-0.247	3.02	-0.155	3.98
AGTCAAAGTTCACTAGGTAACATAAGATTCAGCT	4.79	5.28	3.12	3.27	1.4	4.86	7.49	6.62	3.82	5.79	2.79	5.27	1.65	1.65	3.16	4.33	3.16	2.97	2.25	4.79
